Our source for the outcome values is PubChem BioAssay AID624300 (Southern Research Specialized Biocontainment Screening …, 2012).

Hit rate of the full screen: of about 2,400 compounds, about 360 (15%) were called active.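 The calls were made as follows: active = viability falls under 70% at one or more tested concentrations, taken as toxicity; inactive = viability stays over 70% at every dose.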 The list is a sample of the results. Results with a measured potency or affinity are listed apart.

This assay in a line: HeLa cell cytotoxicity, dose response, cytotoxicity control for MgcRacGAP inhibitor project (AID 624300). To be noted: CellTiter-Glo luminescence, 24 h; series mostly up to 100 µM.
For `O=C(/C=C\c1ccco1)c1ccc(NC(=O)c2ccco2)cc1`, the result was inactive.
Then `O=C(O)CCCNC(=O)/C=C/c1ccco1`, with “inactive”; and `O=C(O)CCCN1C(=O)/C(=C\c2ccco2)SC1=S`, with “inactive”.
Then `CCCN1C(=O)S/C(=C/c2ccc(N3CCOCC3)o2)C1=O`, with “inactive”; and `CCn1c(=S)[nH]c2c(=O)n(C)c(=O)n(C)c21`, with “inactive”; and `COc1cc(/C=N/NC(=O)CCN2CCN(C(c3ccccc3)c3ccccc3)CC2)ccc1O`, with “inactive”.
Then `COc1ccc2cc(OCC(=O)NNC(=O)Nc3ccc(C(C)=O)cc3)ccc2c1`, with “inactive”; and `COc1cc(/C=N/NC(=O)C(=O)Nc2ccccn2)ccc1O`, with “inactive”.
On to `O=[N+]([O-])c1cc(Br)c(O)c(C=Nc2ccc(N3CCOCC3)cc2)c1`, for which the compound was classed as inactive.
Then `CN(C)c1ccc(NS(=O)(=O)c2cc(Cl)ccc2Cl)cc1`, with “inactive”; and `CCOC(=O)N1CCC(N2CCN(S(=O)(=O)c3ccc4ccccc4c3)CC2)CC1`, with “inactive”; and `Nc1ccc2c(c1)Cc1cc(N)c(Br)cc1-2`, with “inactive”.
The same measure for `COc1cc(-c2cc(C(=O)O)c3c(OC)c(OC)c(OC)cc3n2)ccc1O`: “inactive”.
`COc1cc(-c2cc(-c3ccc(F)cc3)nc(N)c2C#N)ccc1O`: the compound was classed as inactive.
The same measure for `O=C1CC(c2ccccc2)CC(O)=C1C=Nc1ccc(O)cc1` (configuration not stated): “inactive”; for `S=c1[nH]nc2sc3ccccc3n12`: “inactive”; for `Oc1ccc(N2CCN(c3ccnc4cc(Cl)ccc34)CC2)cc1`: “inactive”.
The same measure for `O=C(O)c1c2c(nc3ccccc13)/C(=C/c1ccc(O)cc1)CCC2`: “inactive”; for `COc1cc(/C=N/NC(=O)CCc2ccccc2)ccc1O`: “inactive”.
As for `COc1cc(/C=N/NC(=O)CNC(=O)c2ccc3c(c2)OCCO3)ccc1O`, the compound was called inactive.
Then `COc1cc(/C=N/NC(=S)Nc2cccc(C(=O)O)c2)ccc1O`, with “inactive”; and `COc1cc(/C=N/NC(=O)CN(Cc2ccco2)S(=O)(=O)c2ccccc2)ccc1O`, with “inactive”; and `COc1ccc(NS(=O)(=O)c2cccc(C(=O)NN=Cc3ccc(O)c(OC)c3)c2)cc1`, with “inactive”.
The same measure for `COc1cc(/C=N/NC(=O)c2cccc([N+](=O)[O-])c2)ccc1O`: “inactive”; for `COc1cc(/C=N/NC(=O)c2ccccc2)ccc1O`: “inactive”; for `COc1cc(/C=N/NC(=O)CCn2nnc3ccccc32)ccc1O`: “inactive”.
Then `COc1cc(CN2CCC(C(=O)N3CCN(c4ccccc4F)CC3)CC2)ccc1O`, with “inactive”; and `COc1cc(/C=C/C(=O)OCC(=O)Nc2c(C)n(C)n(-c3ccccc3)c2=O)ccc1O`, with “inactive”.
`Oc1ccc(Cl)cc1N=Cc1sc2ccccc2c1Cl`: the result was inactive.
The same measure for `COCc1cc(C)nc(OCC(=O)N/N=C/c2ccc(O)cc2)c1C#N`: “inactive”; for `O=C(Cc1cccs1)N/N=C\c1ccc(O)cc1`: “inactive”; for `COCCNC(=O)COc1ccc(Nc2ccccc2)cc1`: “inactive”.
The same measure for `COc1ccc(N2CCN(c3ncccc3C#N)CC2)cc1`: “inactive”; for `COc1cc(/C=C/C(=O)OCC(=O)NNC(=O)c2cc(Cl)ccc2OC)ccc1O`: “inactive”; for `C=CCN1C(=O)CSC1=Nc1ccc(O)cc1`: “inactive”.
Then `COc1ccc(N2CCN(CC(=O)N3c4ccccc4CC3C)CC2)cc1` (configuration not stated), with “inactive”; and `Cc1[nH]c2ccccc2c1N=Nc1c(C)n(C)n(-c2ccccc2)c1=O`, with “inactive”.
Regarding `COc1ccc(NC(=O)c2ccc(NC(=O)CN3CCN(c4ccc(O)cc4)CC3)cc2)cc1`, the result was inactive.
Then `COc1ccc(NC2CCCN(C(=O)CCc3ccccc3F)C2)cc1` (configuration not stated), with “inactive”.
The same measure for `COC(=O)CCNCCSc1nnc(-c2ccco2)n1Cc1ccccc1`: “inactive”.
As to `CCOC(=O)c1sc(/N=C/c2ccc(O)cc2O)cc1C`, the compound was classed as inactive.
Then `COc1cc(/C=N/NC(=O)c2ccc(=O)[nH]n2)ccc1O`, with “inactive”; and `COc1cc(/C=N/NC(=O)c2nc(-c3ccccc3)n(-c3ccccc3)n2)ccc1O`, with “inactive”; and `COc1ccc(-c2ncc3ccccn23)cc1OC`, with “inactive”.
The same measure for `COc1cccc(-c2ncc3ccccn23)c1`: “inactive”; for `CS(=O)(=O)C1=NSC2=NC(=O)/C(=C\c3ccc(OC(=O)c4ccco4)c(Br)c3)C(=N)N21`: “inactive”; for `CC(=O)Nc1ccc(S(=O)(=O)Nc2nc3ccccc3nc2Nc2ccc(C(=O)O)c(O)c2)cc1`: “inactive”.
Then `C[C@@H]1O[C@@H](OC[C@H]2O[C@@H](Oc3cc(O)c4c(=O)cc(-c5ccc(O)c(O)c5)oc4c3)[C@H](O)[C@@H](O)[C@@H]2O)[C@H](O)[C@H](O)[C@H]1O`, with “inactive”.
Regarding `C=CC[n+]1c(/C=C/c2ccc(OC(C)=O)c(OC)c2)ccc2ccccc21`, the outcome was inactive.
Then `CC/C(=C\c1ccc(N(C)C)cc1)c1ccncc1`, with “inactive”.
Then `CN(C)c1ccc(/C=N/O)cc1`, with “inactive”; and `Nc1cc(Cc2ccccc2)ccc1O`, with “inactive”; and `N#Cc1ccc(OCC(=O)Nc2ccc(N3CCCC3)cc2)cc1`, with “inactive”.
Then `O=C(Nc1ccc(N2CCCCC2)cc1)c1ccccc1`, with “inactive”; and `COc1cc(N=Nc2ccc(C(=O)N(C)C)cc2)c(C)cc1N`, with “inactive”.
As for `N#CC1(Nc2ccc3c4c(cccc24)CC3)CCCCC1`, the compound was classed as inactive.
In the case of `Cc1cnc(NC(=O)C(C)N2CCN(C)CC2)s1` (configuration not stated), the compound was called inactive.
Then `O=C(Nc1ccccc1Cl)Oc1ccc(-c2ccccc2)cc1`, with “inactive”; and `Cc1cc(NC(=O)CN2CCC(C)CC2)no1`, with “inactive”; and `COc1ccccc1NS(=O)(=O)c1ccc(C)c(C(=O)N2CCN(c3ccc(O)cc3)CC2)c1`, with “inactive”.
The same measure for `Cc1ccc(C2C=NN(c3ccccc3)C2=O)cc1` (configuration not stated): “inactive”.
The same measure for `C=CCn1c(=O)/c(=C/c2ccc(O)cc2)s/c1=C(/C#N)c1nnc2n1CCCCC2`: “inactive”; for `COc1ccc(NC2CCCN(C(=O)CCc3scnc3C)C2)cc1` (configuration not stated): “inactive”; for `COc1cc(N)c2ncccc2c1SC`: “inactive”.
For `COc1cc(N)c2ncccc2c1OC`, the call was inactive.
Take `COc1ccccc1N1CCN(/N=C/c2ccc(O)cc2O)CC1`: the result was inactive.
Then `COc1ccc(Br)cc1CNc1ccc(O)cc1`, with “inactive”; and `COc1ccc(CN2CCN(Cc3ccc(Br)cc3)CC2)c(OC)c1OC`, with “inactive”.
The same measure for `COc1ccc(CNCc2cccc(OC)c2OC)cc1Br`: “inactive”; for `COc1ccc(Br)cc1CN(C)CC(=O)NCCc1ccccc1`: “inactive”.
Then `Oc1ccc(/C=N/NC(=S)NCc2ccco2)cc1`, with “inactive”; and `CCN(CC)c1ccc(/C=N/N2CCOCC2)cc1`, with “inactive”; and `CCNc1nc(NCC)nc(N/N=C/c2ccc(O)c(O)c2)n1`, with “inactive”.
As for `COc1ccc(NC(=O)NS(=O)(=O)c2ccc(C)cc2)cc1OC`, the result was inactive.
Then `CCc1nnc(N/N=C/c2cc(Br)c(O)cc2O)n1N`, with “inactive”; and `COc1cc(/C=C/C(=O)OCC(=O)NCc2ccc(F)cc2)ccc1O`, with “inactive”.
Then `CCN(CC)c1ccc(Nc2nc(-c3cccnc3)cs2)cc1`, with “inactive”.
The same measure for `CCN(CC)c1ccc(NC(=O)c2ccc(Br)o2)cc1`: “inactive”; for `COc1ccc(N2CCC(CNC(=O)Nc3ccc(C)c(C)c3)C2)cc1` (configuration not stated): “inactive”.
Take `COc1cc(C(=O)N/N=C/c2ccc(OC)c(CN3CCN(c4ccc(F)cc4)CC3)c2)ccc1O`: the outcome was inactive.
The same measure for `CC1=CC(c2ccccc2)NC(=S)N1` (configuration not stated): “inactive”.
The same measure for `COc1cc2c(cc1N)-c1ccc(N)cc1C2`: “inactive”.
The same measure for `COc1ccc(NC(=O)C(C)N2CCN(C)CC2)cc1` (configuration not stated): “inactive”.
As to `COc1ccc(NC2CCCN(C(=O)c3csc(C(C)C)n3)C2)cc1` (configuration not stated), the compound was called inactive.
The same measure for `CCOc1cc(/C=N/NC(=O)c2ccc(=O)n(C)c2)ccc1O`: “inactive”; for `COc1cc(/C=N/NC(=O)c2nonc2C)ccc1O`: “inactive”; for `O=C(CNC(=O)c1ccncc1)N/N=C/c1ccc(O)cc1O`: “inactive”.
Regarding `Cc1nonc1C(=O)N/N=C/c1ccc(O)cc1`, the outcome was inactive.
Then `COc1cc(/C=N/NC(=O)C2=NNC(=O)C2C)ccc1O` (configuration not stated), with “inactive”; and `COc1cc(/C=N/NC(=O)Cc2nnc(NC(=O)c3ccccc3)s2)ccc1O`, with “inactive”.
Then `CC(=O)Nc1ccc(S(=O)(=O)Nc2ccc(Nc3ccccc3)cc2)cc1`, with “inactive”.
Then `CCn1c(C)nc2cc(C(=O)N/N=C/c3ccc(O)cc3)ccc21`, with “inactive”; and `Cc1nn2cc(-c3ccc(N)cc3)nc2s1`, with “inactive”; and `COc1cc(/C(C)=N/NC(=O)Cc2c(C)[nH][nH]c2=O)ccc1O`, with “inactive”.
On to `C=CCn1c(CNc2ccc(C)cc2)nnc1SCC(=O)N/N=C/c1ccc(O)cc1O`, for which the call was inactive.
The same measure for `CC(C)Cn1c(-c2ccc(Br)o2)n[nH]c1=S`: “inactive”; for `CCN(CC)CCNCC(=O)Nc1ccc(Oc2ccccc2)cc1`: “inactive”.
Then `CCC(=O)c1ccccc1OCCN1CCN(CC)CC1`, with “inactive”; and `CN(C)c1ccc(Cc2ccc(N(C)C)cc2)cc1`, with “inactive”.
The same measure for `O=C1c2c([N+](=O)[O-])cc([N+](=O)[O-])cc2S(=O)N1Cc1ccccc1` (configuration not stated): “inactive”.
For `COc1cc(/C=C/C(=O)OCC(=O)Nc2cccc(F)c2)ccc1O`, the result was inactive.
On to `O=[S@]1Oc2ccccc2-c2ccccc21`, for which the compound was called inactive.
